These results are taken from PubChem BioAssay (NCI).

Assay [1] can be described thus: NCI Yeast Anticancer Drug Screen. Data for the rad50 strain (AID 155).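 Further: 0% = growth of vehicle-only cultures of the same strain.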 Particulars: S. cerevisiae rad50 strain growth inhibition; at 50.0 µM; stronger effect = higher value. The essentials: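 Compounds were tested on a yeast strain with an engineered DNA damage repair alteration; the reported value is growth inhibition normalised to vehicle treatment.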
The nature of assay [2]: NCI Yeast Anticancer Drug Screen. Data for the mec2-1 strain (AID 157). The conditions noted are these: S. cerevisiae mec2-1 strain, at 50.0 µM, stronger effect = higher value. In outline: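 Cells of the genetically defined mec2-1 yeast strain are incubated with test compound. Inhibition of growth is calculated against vehicle-treated controls.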
The nature of assay [3]: NCI Yeast Anticancer Drug Screen. Data for the sgs1 mgt1 strain (AID 161).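 Further: 0% = growth of cultures given vehicle only.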 The conditions noted are these: S. cerevisiae sgs1 mgt1 strain, at 50.0 µM, stronger effect = higher value. The essentials: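 Inhibition of yeast growth, normalised to vehicle-treated controls, is reported for a strain bearing genetic alterations in DNA damage repair.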
Assay [4] in a line: NCI Yeast Anticancer Drug Screen. Data for the cln2 rad14 strain (AID 165).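 Further: 0% = growth equal to vehicle treated cultures.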 Particulars: S. cerevisiae cln2 rad14 strain, at 50.0 µM, stronger effect = higher value. The essentials:
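The screen exposed genetically defined yeast (cln2 rad14) to test compounds and scored growth inhibition relative to vehicle-treated controls.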

Assay [5] can be described thus: NCI Yeast Anticancer Drug Screen. Data for the bub3 strain (AID 167). The conditions noted are these: S. cerevisiae bub3 mutant strain, at 50.0 µM, stronger effect = higher value. The essentials: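 Growth of a checkpoint-deficient yeast mutant is measured after compound exposure. Values represent inhibition relative to vehicle.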
Assay [6] in a line: NCI Yeast Anticancer Drug Screen. Data for the mlh1 rad18 strain (AID 175). Particulars: S. cerevisiae mlh1 rad18 strain growth inhibition; at 50.0 µM; stronger effect = higher value. The essentials:
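Compound-treated yeast growth, normalised to vehicle controls. Strain bears defined DNA repair mutations.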

Molecules are shown by their SMILES. About 79,000 compounds went through this panel and 15% of them were active in at least one assay; those are over-represented in the sample as a whole. Values without a mark were called inactive. Activity calls are given as the source filed them. No stated cut-off is given here; in the data, active means growth inhibition above about 70%; inactive means the rest.

With `COc1cc(/C=N\NS(=O)(=O)c2ccc(N)cc2)ccc1O`, the growth inhibition is 10.1% in assay [1]; -18.3% in assay [2]; 5.05% in assay [3]; 9.55% in assay [4]; -24.8% in assay [5]; 17.1% in assay [6].
As to `Ic1ccccc1`, the growth inhibition in assay [1] is -0.9%; in assay [2] it was 7.25%; in assay [3], -41.4%; in assay [4] it was -9.35%; in assay [5], -45.8%; in assay [6] it was -65.7%.
`Nc1cc2c(cc1Br)-c1ccc(Br)cc1C2=O`: the growth inhibition was -6.65% in assay [1]; -6.65% in assay [2]; -0.7% in assay [3]; -30.2% in assay [4]; 21.4% in assay [5]; -5.25% in assay [6].
On to `Cc1cccc(N2CCN(c3ccc4nonc4c3[N+](=O)[O-])CC2)c1`, for which the growth inhibition is -5.05% in assay [1]; -4.4% in assay [2]; -9.9% in assay [3]; -13% in assay [4]; -13.9% in assay [5]; -15.3% in assay [6].
For the compound `O=C1NC(N2CCCC(CO)C2)=N/C1=C\c1ccc(Cl)cc1` (stereo not given), the growth inhibition in assay [1] is 25.6%; in assay [2], -10.9%; in assay [3], -18.9%; in assay [4], 23.6%; in assay [5], -17.8%; in assay [6], -19.1%.
Turning to `C[N+]1=C2[B-](C(C)(C)C)=[N+](C(C)(C)C)[B-]2(C(C)(C)C)[N+](C)=C2[B-](C(C)(C)C)=[N+](C(C)(C)C)[B-]21C(C)(C)C` (stereo not given), the growth inhibition in assay [1] is 2.65%; in assay [2], 0%; in assay [3], 9.35%; in assay [4], -8.35%; in assay [5], -4.1%; in assay [6], -9.85%.
In the case of `NCC(=O)N1CCCCC1`, the growth inhibition in assay [1] was 7.05%; in assay [2], 9.75%; in assay [3] it was 4.95%; in assay [4], -8.15%; in assay [5], -2.1%; in assay [6], 7.7%.
Turning to `C1=CC([P+](Cc2ccccc2)(c2ccccc2)c2ccccc2)CC1` (stereo not given), the growth inhibition in assay [1] was 81.8% (active); in assay [2], 65.5%; in assay [3], 55.9%; in assay [4], -1.55%; in assay [5] it was 52.6%; in assay [6], 52.9%.
Take `COC(=O)C12CC3CC(CC(C(=O)O)(C3)C1)C2`: the growth inhibition in assay [1] was -10.2%; in assay [2] it was -7.95%; in assay [3], -4.8%; in assay [4] it was -3.2%; in assay [5] it was -1.65%; in assay [6] it was -14.8%.
Consider `Cc1cc(OC(C)C)cc(C)c1C(=O)OCC(C)N1CCCC1` (stereo not given), for which the growth inhibition in assay [1] is 11.8%; in assay [2], -8.2%; in assay [3], 19.9%; in assay [4] it was 5.35%; in assay [5], -4.9%; in assay [6], 11.2%.
`CN(C(=S)NNC(=O)C1CCC(=O)N1)c1ccccc1` (stereo not given): the growth inhibition in assay [1] is 23.2%; in assay [2] it was -2%; in assay [3], 3.3%; in assay [4] it was 13.7%; in assay [5], 21.4%; in assay [6], 26.9%.
On to `CC1=C(CCC(=O)O)c2cc3nc(cc4[nH]c(cc5[nH]c(cc1n2)c(C)c5C(C)O)c(C)c4C(C)O)C(C)=C3CCC(=O)O` (stereo not given), for which the growth inhibition in assay [1] was 12.4%; in assay [2], 5.2%; in assay [3], 7.7%; in assay [4] it was 29.8%; in assay [5] it was 21.6%; in assay [6], 1.65%.
For `CC1(O)Oc2c(cc(C(C)(C)C)cc2C(C)(C)C)C1=O` (stereo not given), the growth inhibition in assay [1] is 17.4%; in assay [2], -10.1%; in assay [3], 18.2%; in assay [4], -9%; in assay [5], 23.6%; in assay [6] it was 42.6%.
Turning to `O=NN(Cc1ccccc1)NC(=O)c1ccccc1`, the growth inhibition is 6.2% in assay [1]; 28.1% in assay [2]; 8.9% in assay [3]; -8.4% in assay [4]; 20.9% in assay [5]; 11.2% in assay [6].
For the compound `OC1c2ccccc2C(O)c2c1ccc1c2CN(Cc2ccccc2)CC1` (stereo not given), the growth inhibition in assay [1] was 5.05%; in assay [2], 8.25%; in assay [3] it was 1.95%; in assay [4], 15.1%; in assay [5], 1.3%; in assay [6], 33.2%.
Turning to `CN1C(=O)N(C)C(N2CCCC2)c2c1nc1ccccn1c2=O` (stereo not given), the growth inhibition in assay [1] was -11.7%; in assay [2], -30.8%; in assay [3], -41.8%; in assay [4] it was 5.15%; in assay [5], -5%; in assay [6] it was -29.4%.
`COc1ccc2c(c1)[n+]([O-])c(/C(C)=N/NC(N)=S)c(C)[n+]2[O-]`: the growth inhibition in assay [1] was 65.6%; in assay [2] it was 12.2%; in assay [3] it was 41.6%; in assay [4], 11.4%; in assay [5], 61%; in assay [6], 47.1%.
`ClC(Cl)(Cl)C(Cl)(Cl)C(Cl)(Cl)Cl`: the growth inhibition in assay [1] is 42.1%; in assay [2], 14.8%; in assay [3], 16%; in assay [4] it was -19.4%; in assay [5], 6.75%; in assay [6] it was 24.3%.
Turning to `O=C(O)c1ccc(F)cc1C(=O)O`, the growth inhibition in assay [1] is 5.5%; in assay [2], 6%; in assay [3], 4.75%; in assay [4], 5.25%; in assay [5] it was 3.2%; in assay [6], 1.45%.
For `Cc1cc(C)cc(C(=O)N=C(c2ccncc2)c2nc(-c3ccccc3)oc2O)c1`, the growth inhibition in assay [1] was -3.3%; in assay [2], 13.9%; in assay [3] it was -16.6%; in assay [4] it was -12.4%; in assay [5] it was 3.15%; in assay [6], -1.3%.
